BH1578 lux ind: induces V. cholerae light production without autoinducers | 350,000 compounds, 0.16% hits | AID 588436 | V. cholerae BH1578 lux reporter, luminescence, 6 h | activation, % at 18.7 µM; in the data active means activation mostly above about 9.7%, no sharp cut-off
GDH-TPI inh: inhibits GDH-TPI coupling enzymes, artifact for Mtb FBA screen. GDH-TPI coupled enzyme counterscreen, NADH absorbance. inhibition, % at 4.8 µM. 360,000 compounds, 1.2% hits. AID 588335; in the data active means inhibition above about 30%
Rv3671c protease: inhibitors of M. tuberculosis serine protease Rv3671c. inhibition, % at 5.96 µM. 320,000 compounds, 0.048% hits. P9WHR9; in the data active means inhibition above about 38%;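 further: extracellular domain of Rv3671c used as enzyme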
RecA splice inh: inhibitors of M. tuberculosis RecA intein splicing; inhibition, % (concentration not given with the values); cell-free RecA intein splicing, fluorescence; 290,000 compounds, 0.75% hits; in the data active means inhibition above about 30%
FBA Mtb inh: inhibits M. tuberculosis FBA enzyme; P9WQA3; purified M. tuberculosis FBA, fluorescence read-out; inhibition, % at 1 µM; 360,000 compounds, 2.3% hits; in the data active means inhibition above about 27%
Mtb UGM inh: blocks M. tuberculosis UGM enzyme; P9WIQ1; purified UGM, fluorescence polarization probe displacement; inhibition, % at 10 µM; 320,000 compounds, 0.06% hits; AID 504406; in the data active means inhibition above about 10%, passing the limit was not always enough
Target sequence (P9WIQ1 whole entry, looked up): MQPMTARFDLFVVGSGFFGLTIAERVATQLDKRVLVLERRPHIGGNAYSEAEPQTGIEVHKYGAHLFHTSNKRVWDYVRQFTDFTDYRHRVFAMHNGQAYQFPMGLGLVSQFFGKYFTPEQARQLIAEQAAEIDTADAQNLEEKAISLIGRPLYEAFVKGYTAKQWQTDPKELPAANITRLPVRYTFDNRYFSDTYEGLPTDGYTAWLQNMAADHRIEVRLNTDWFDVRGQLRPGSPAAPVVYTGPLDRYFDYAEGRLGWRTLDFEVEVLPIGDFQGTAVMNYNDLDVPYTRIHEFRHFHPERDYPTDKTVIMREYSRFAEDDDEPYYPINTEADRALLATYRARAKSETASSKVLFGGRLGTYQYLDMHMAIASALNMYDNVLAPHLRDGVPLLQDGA
GFP chromo cs: counter-screen: blocks GFP chromophore formation | 2,100 compounds, 83% hits | cell-free GFP chromophore formation, fluorescence | shares compounds with RecA splice inh | AID 434968 | EC50, µM; call rule not given here
Of the large screens only hits and unclear results are named; the others gave an inactive call (follow-up assays come after a bar, where shown). The list is not random: actives were taken first. Their share in the collection is about 4.1%.

CC(C)(C)c1ccccc1NC(=S)NC1CCCCC1	none
CC(=O)N(Cc1ccc(F)cc1)C1=C(NCc2ccccc2)C(=O)c2ccccc2C1=O	RecA splice inh 76.6 (no result: Rv3671c protease, Mtb UGM inh) | GFP chromo cs 5.9
CCCCCCCCCCOC(=O)Cn1c(COc2ccccc2C)[n+](C)c2ccccc21	RecA splice inh 57.2 | GFP chromo cs 7.57
Cc1ccc(C(=O)c2coc3cc([N+](=O)[O-])c(O)c([N+](=O)[O-])c23)cc1	RecA splice inh 34 | GFP chromo cs 37
NSc1nc(N)c2nc(-c3ccccc3)c(-c3ccccc3)nc2n1	none
Cc1nnc(NC(=O)c2nc(S(=O)(=O)Cc3ccccc3C)ncc2Cl)s1	RecA splice inh 67 | GFP chromo cs inactive
N#C/C(=C\c1ccc(O)c([N+](=O)[O-])c1)c1nc2ccccc2s1	RecA splice inh 50.6 (no result: Rv3671c protease, Mtb UGM inh) | GFP chromo cs 22.6
CC(=O)N/N=C/c1c(C)[nH]n(-c2ccccc2)c1=O	none (no result: RecA splice inh)
O=C(CN1CCN(S(=O)(=O)c2ccc(Br)s2)CC1)N1CCCCC1	none (no result: RecA splice inh)
CC(CC(=O)c1ccc(F)cc1)N1CCN(c2ccccc2)CC1 (configuration not stated)	none (no result: Rv3671c protease, RecA splice inh, Mtb UGM inh)
CC1=NNC(=O)C1C(c1ccccc1)C(C#N)C#N (configuration not stated)	RecA splice inh 80 | GFP chromo cs 16
CC1CCc2c(sc3nc(C(C)(C)C)nc(N4CCN(C(=O)CCl)CC4)c23)C1 (configuration not stated)	RecA splice inh 83 | GFP chromo cs 0.96
COc1ccc(/C=C2\SC(=O)N(CCNC(=O)Cn3cnnn3)C2=O)cc1	none
Cc1ccc(C2CC(c3cccs3)=NN2C(=O)CCl)cc1 (configuration not stated)	RecA splice inh 82 | GFP chromo cs 3.8
CCOC(=O)CCCCC1C(CCCC(=O)OCC)C=NN1C (configuration not stated)	none (no result: Rv3671c protease, RecA splice inh, Mtb UGM inh)
Cc1ccc(-n2c(SCC(=O)Nc3ccc4c5c(cccc35)CC4)nc(O)c(C)c2=O)cc1	none
CC1(C(=O)NS(=O)(=O)c2ccccc2Cl)CCN1C(=O)C1(c2ccccc2)CCCC1 (configuration not stated)	none (no result: Rv3671c protease, RecA splice inh, Mtb UGM inh)
O=C(N/N=C/c1coc2ccc(Cl)cc2c1=O)c1ccc(O)cc1	RecA splice inh 38 (no result: Rv3671c protease) | GFP chromo cs 32
O=C(c1ccc2nc(Cc3cccc(Cl)c3)oc2c1)N1CCC(O)CC1	RecA splice inh 42 | GFP chromo cs inactive
O=C(C1COc2ccccc2O1)N1CCN(Cc2ccccc2)CC1 (configuration not stated)	none
COc1ccc2c(c1)-c1nc(/N=C/c3c(O)ccc4ccccc34)sc1CC2	RecA splice inh 51 (no result: Rv3671c protease, Mtb UGM inh) | GFP chromo cs inactive
CCOC(=O)c1c(CSC(=N)N)n(-c2ccccc2)c2cc(Br)c(OC(C)=O)cc12	RecA splice inh 48 | GFP chromo cs 20
Cc1ccccc1N1C(=O)c2ccccc2C1Nc1cccnc1 (configuration not stated)	RecA splice inh 33 | GFP chromo cs inactive
O=C(NC(=S)NCc1ccccc1)c1cccc(Cl)c1	none
O=c1[nH]c2ccc(Cl)cc2c(-c2ccccc2)c1SC(=S)N1CCOCC1	none
COc1ccc(C2C(O)C(c3c[nH]c4ccccc34)=NN2C(=O)CCl)cc1 (configuration not stated)	RecA splice inh 87 | GFP chromo cs 2.3
C#CCOc1ccc(Br)cc1C(c1c(C)[nH][nH]c1=O)c1c(C)[nH][nH]c1=O	RecA splice inh 94 | GFP chromo cs 2.2
COc1ccc(C(=O)NCc2cccnc2)cc1	none
O=C(CSCc1ccc([N+](=O)[O-])cc1)N/N=C/c1cccnc1	RecA splice inh 38.1 | GFP chromo cs inactive
Cn1cc(CCC(=O)N2CCCC(C(=O)c3cccc4ccccc34)C2)cn1 (configuration not stated)	none
Nc1ccc(Nc2ccccc2N)cc1	RecA splice inh 58.3 | GFP chromo cs 19.7
N#Cc1ncc(Cc2ccccc2)nc1C#N	RecA splice inh 82 | GFP chromo cs 5
O=S(=O)(Nc1cccc(-c2cn3cccnc3n2)c1)c1ccc(-c2ccccc2)cc1	none
O=C(NC1=C(NC2CCS(=O)(=O)C2)C(=O)c2ccccc2C1=O)c1ccccc1 (configuration not stated)	RecA splice inh 84 | GFP chromo cs 1
Cc1[nH]ncc1-c1nc2ccccc2[nH]1	none
COC1=CC(=O)C(O)=C(CCCCCCC/C=C/CCCCCCCC2=C(O)C(=O)C=C(OC)C2=O)C1=O	RecA splice inh 76 | GFP chromo cs 2.1
CC(=O)N1c2ccccc2C2(O)N=C(C)SC12 (configuration not stated)	none (no result: BH1578 lux ind)
